Data on nine molecules can be found in PubChem BioAssay (NCATS).

Assay [1] can be described thus: Cell Viability - NIH 3T3 (AID 541).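 Further: cells exposed to compound for 40 hours; plate controls were DMSO alone for no effect and tamoxifen positive control for full effect; nearly all actives have a fitted effect of over 25% in size.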 The conditions noted are these: NIH 3T3 cell viability, qHTS; activity change, negative = cytotoxicity: at 92.2 µM (top of the series). In a few lines:
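AC50 values reflect concentration-dependent loss of intracellular ATP in NIH 3T3 cells after 40 hr treatment in complete culture medium, quantified by luciferase-based luminescence.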
For orientation: qHTS replaces the single test concentration by a dilution series.

The nature of assay [2]: Cell Viability - LYMP2-014 (AID 983).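 Further: cells exposed to compound for 24 h at 37 °C; plate controls were DMSO only for no effect and 92 µM tetraoctylammonium bromide for full effect; nearly all actives have a fitted effect of over 50% in size.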 In a few lines: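 Decrease in intracellular ATP after 24 hr treatment at 37 C, measured by luciferase luminescence, indicated cytotoxicity. Concentration-response data were fitted with the standard Hill equation to give AC50.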
The nature of assay [3]: Cell Viability - LYMP2-018 (AID 985).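 Further: compound exposure lasted 24 hr at 37 °C; plate controls were DMSO only for no effect and tetraoctylammonium bromide at 92 µM for full effect; nearly all actives have a fitted effect of over 50% in size.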 In a few lines: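 Acute cytotoxicity is scored as a concentration-dependent drop in intracellular ATP after 24 hr exposure of the lymphoblastoid line in complete culture medium, measured by luciferase luminescence. Potency is expressed as AC50 from Hill modelling.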
Assay [4] concerns the target Glucocorticoid receptor (Homo sapiens) (UniProt P04150). Description: qHTS assay for small molecule agonists of glucocorticoid receptor signaling (AID 588532; active means well fitted curve in the direction sought with a large enough effect in the signal ratio, with a control signal flat; the % refers to the signal ratio;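 further: 100% = dexamethasone at 0.1 µM and 0% = DMSO only wells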). The conditions noted are these: HeLa MMTV-bla, beta-lactamase ratio, agonist, 18 h; stronger effect = higher value; percent of dexamethasone control, DMSO zero. In a few lines: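 Quantitative HTS using CellSensor MMTV-bla HeLa cells in charcoal/dextran-treated serum; compounds tested up to 92 uM. After 18 h at 37 C, CCF4 dye reported reporter induction.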

Assay [5] has the same target. In words: qHTS assay for small molecule antagonists of glucocorticoid receptor signaling (AID 588533; active means well fitted inhibition curve with a large enough effect in the signal ratio, with a control signal flat, not every such curve was filed as active; the % refers to the signal ratio;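 further: cells stimulated with 2 nM dexamethasone as agonist; on the % scale 0 is the no-effect control and ±100 the full control effect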). In a few lines:
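Antagonist-mode qHTS: compound titrations added to GRE-bla HeLa cells, then dexamethasone 2 nM final; 18 h, 37 C. CCF4 FRET fluorescence normalized to dexamethasone and DMSO; IC50 from Hill fit.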

The target in assay [6] is Peroxisome proliferator-activated receptor delta (Homo sapiens) (UniProt Q03181). Description: qHTS assay for small molecule agonists of peroxisome proliferator-activated receptor delta signaling (AID 588534; calls by dose curve;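 further: 0% = DMSO basal wells and 100% = positive control agonist at 10 µM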). In a few lines: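 Reporter cells were plated and held 5 hrs at 37 C before compounds were added. After 18 hrs at 37 C, CCF4 dye was loaded for 2 hrs at RT and fluorescence measured.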

Assay [7] has as its target Peroxisome proliferator-activated receptor gamma (Homo sapiens) (UniProt P37231). In words: qHTS assay for small molecule agonists of peroxisome proliferator-activated receptor gamma signaling (AID 588536; active means well fitted curve in the direction sought with a large enough effect in the signal ratio, with a control signal flat, not every such curve was filed as active; the % refers to the signal ratio;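 further: 0% = DMSO basal wells and 100% = rosiglitazone at 2 µM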). In a few lines: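 Test agents, titrated, stimulated HEK293 UAS-bla cells overnight (16 h, 37 C). Substrate CCF4 was then added for two hours at room temperature before fluorescence reading.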

The target of assay [8] is Voltage-gated inwardly rectifying potassium channel KCNH2 (Homo sapiens) (UniProt Q12809). In words: qHTS Assay for Small Molecule Inhibitors of the Human hERG Channel Activity (AID 588834).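 Further: top concentration of the series differs between compounds; on the % scale 0 is the no-effect control and ±100 the full control effect; lower thallium flux fluorescence means stronger hERG block; nearly all actives have a fitted effect of over 50% in size.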 In a few lines: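 Concentration-response qHTS measuring drop in thallium-sensitive dye signal. U2OS cells carrying BacMam hERG; compound exposure ~10 min, then stimulation buffer and 2 min read at 1 sec intervals.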

The nature of assay [9]: qHTS assay for small molecule agonists of the antioxidant response element (ARE) signaling pathway (AID 651741; active means well fitted activation curve with a large enough effect in the signal ratio; the % refers to the signal ratio; further: % of control where 0% means no effect). In a few lines: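 Seeding 2,000 ARE-bla HepG2 cells per well preceded a 5 h incubation at 37 C/5% CO2 and a 16 h compound exposure at 37 C. Beta-lactamase reporter activity was then quantified by fluorescence after 2 h with LiveBLAzer B/G FRET substrate.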
Assay [10] can be described thus: qHTS assay for small molecule disruptors of the mitochondrial membrane potential - 5 hr assay (AID 651755; calls by dose curve; further: on the % scale 0 is the no-effect control and ±100 the full control effect; nearly all actives have a fitted effect of over 40% in size). In a few lines: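 HepG2, 2,000 cells/well, overnight attach; cpd or DMSO 5 hr, 37C/5% CO2; Mito-MPS 30 min 37C; fluor 490/535 + 540/590 nm.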
Assay [11] in a line: qHTS assay for environmental chemicals that activate the Aryl hydrocarbon Receptor (AhR) signaling pathway (AID 651777). Further: % of control where 0% means no effect; nearly all actives have a fitted effect of over 15% in size. The conditions noted are these: 1A2-DRE human hepatoma cells, luciferase, 24 h; activation: stronger effect = higher value. In a few lines: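 Following a 24 hr incubation with test chemicals at 37 C and 5% CO2, 1A2-DRE human hepatoma cells received One-Glo reagent; after 30 min at room temperature, luciferase output reflected CYP1A2 induction via AhR.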

Assay [12] is described as follows: Cell Viability - H-4-II-E (AID 543).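 Further: cells exposed to compound for 40 hours; nearly all actives have a fitted effect of over 35% in size.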 Further: potency means the concentration at half of the fitted maximal effect. In a few lines:
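Here, cytotoxicity is measured in the rat hepatoma line H-4-II-E as loss of intracellular ATP after 40 hr compound treatment, detected by luciferase luminescence.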

The nature of assay [13]: Cell Viability - LYMP2-024 (AID 988).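 Further: cells exposed to compound for 24 hr at 37 °C; plate controls were DMSO only for no effect and 92 µM tetraoctylammonium bromide for full effect; nearly all actives have a fitted effect of over 60% in size.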 In a few lines: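 Acute toxicity is measured as concentration-dependent loss of intracellular ATP in a human lymphoblastoid line treated 24 hours at 37 C. Luciferase luminescence quantifies ATP; AC50 values come from standard Hill-equation modelling.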
Assay [14] in a line: qHTS assay for small molecule activators of the nuclear factor-kappa B (NF-kB) signaling pathway (AID 651749; active means well fitted activation curve with a large enough effect in the signal ratio; the % refers to the signal ratio; further: % of control where 0% means no effect). The conditions noted are these: NF-kB-bla ME-180 cells, beta-lactamase FRET ratio, 16 h; stronger effect = higher value. In a few lines: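 Stably transfected ME-180 line; NF-kB response element upstream of beta-lactamase. Treatment: compound or DMSO, 16 hr. Detection: fluorescent FRET substrate.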

Assay [15] deals with Estrogen receptor (Homo sapiens) (UniProt P03372). In words: qHTS assay for small molecule antagonists of estrogen receptor alpha signaling (AID 588513; active means well fitted curve in the direction sought with a large enough effect in the signal ratio, with a control signal flat, not every such curve was filed as active; the % refers to the signal ratio; further: on the % scale 0 is the no-effect control and ±100 the full control effect). In a few lines: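 Beta-lactamase reporter, antagonist mode, HEK 293 GripTite cells; 0.5nM E2 stimulus, 18 h, 37 C; CCF4 dye 2 h RT; fluorescence. IC50 and efficacy from Hill fits, normalized to E2 and DMSO.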
For assay [16] the target is unchanged. In words: qHTS assay for small molecule agonists of estrogen receptor alpha signaling (AID 588514; calls by dose curve;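 further: 0% = vehicle only and 100% = reference agonist; nearly all actives have a fitted effect of over 70% in size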). In a few lines:
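Reporter-gene assay. […] controls beta-lactamase in HEK 293 GripTite cells; after 18 hrs with compound, CCF4 substrate is added for 2 hrs and fluorescence is read.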

For assay [17], the target named is Peroxisome proliferator-activated receptor gamma (Homo sapiens) (UniProt P37231). In words: qHTS assay for small molecule antagonists of peroxisome proliferator-activated receptor gamma signaling (AID 588537; active means well fitted inhibition curve with a large enough effect in the signal ratio, with a control signal flat, not every such curve was filed as active; the % refers to the signal ratio;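 further: reporter cells co-stimulated with 50 nM rosiglitazone agonist during compound treatment; % of control where 0% means no effect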). In a few lines: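 Inhibitors of agonist-stimulated UAS-bla reporter activity were sought in HEK293 cells; rosiglitazone (50 nM) defined full signal and DMSO baseline. Curves fitted to Hill model gave IC50 and efficacy.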

Assay [18] is described as follows: MultiTox-Fluor Cytotoxicity Assay - LYMP1-001 - Live Cells (AID 947).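 Further: 0% = DMSO only and full inhibition = tetraoctylammonium bromide control.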
Assay [19] in a line: qHTS assay for small molecule antagonists of peroxisome proliferator-activated receptor delta signaling (AID 588535; active means well fitted inhibition curve with a large enough effect in the signal ratio, with a control signal flat, not every such curve was filed as active; the % refers to the signal ratio;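 on max response: cells co-treated with a PPAR-delta agonist as stimulator during compound exposure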). The conditions noted are these: HEK293T PPARd-UAS-bla, beta-lactamase FRET ratio, 18 h; 460 nm channel. In a few lines: (§1)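 Cell-based beta-lactamase assay in antagonist mode: 4000 HEK293T PPAR-delta-UAS-bla cells per well, 5 hr preincubation then 18 hr compound incubation at 37 C. IC50 obtained by Hill equation fitting.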

The target of assay [20] is Peroxisome proliferator-activated receptor delta (Homo sapiens) (UniProt Q03181). The description is as above. In a few lines:
as §1

The structures appear in SMILES notation. “And” between values parts separate entries of the source, which are not always exact repeats. Equal entries are not always repeated. Results filed as inconclusive are left out. The source made the active and inactive calls. Unless noted, the call rests on the fitted dose curve; in most records, active means well fitted curve in the direction sought with a large enough effect; inconclusive means small, poorly fitted or top-dose-only effect, or another doubt; inactive means no such curve, though single readings can be large; an effect the other way counts as inactive or inconclusive.

Chain of Voltage-gated inwardly rectifying potassium channel KCNH2 (Homo sapiens) (Q12809 whole entry, looked up): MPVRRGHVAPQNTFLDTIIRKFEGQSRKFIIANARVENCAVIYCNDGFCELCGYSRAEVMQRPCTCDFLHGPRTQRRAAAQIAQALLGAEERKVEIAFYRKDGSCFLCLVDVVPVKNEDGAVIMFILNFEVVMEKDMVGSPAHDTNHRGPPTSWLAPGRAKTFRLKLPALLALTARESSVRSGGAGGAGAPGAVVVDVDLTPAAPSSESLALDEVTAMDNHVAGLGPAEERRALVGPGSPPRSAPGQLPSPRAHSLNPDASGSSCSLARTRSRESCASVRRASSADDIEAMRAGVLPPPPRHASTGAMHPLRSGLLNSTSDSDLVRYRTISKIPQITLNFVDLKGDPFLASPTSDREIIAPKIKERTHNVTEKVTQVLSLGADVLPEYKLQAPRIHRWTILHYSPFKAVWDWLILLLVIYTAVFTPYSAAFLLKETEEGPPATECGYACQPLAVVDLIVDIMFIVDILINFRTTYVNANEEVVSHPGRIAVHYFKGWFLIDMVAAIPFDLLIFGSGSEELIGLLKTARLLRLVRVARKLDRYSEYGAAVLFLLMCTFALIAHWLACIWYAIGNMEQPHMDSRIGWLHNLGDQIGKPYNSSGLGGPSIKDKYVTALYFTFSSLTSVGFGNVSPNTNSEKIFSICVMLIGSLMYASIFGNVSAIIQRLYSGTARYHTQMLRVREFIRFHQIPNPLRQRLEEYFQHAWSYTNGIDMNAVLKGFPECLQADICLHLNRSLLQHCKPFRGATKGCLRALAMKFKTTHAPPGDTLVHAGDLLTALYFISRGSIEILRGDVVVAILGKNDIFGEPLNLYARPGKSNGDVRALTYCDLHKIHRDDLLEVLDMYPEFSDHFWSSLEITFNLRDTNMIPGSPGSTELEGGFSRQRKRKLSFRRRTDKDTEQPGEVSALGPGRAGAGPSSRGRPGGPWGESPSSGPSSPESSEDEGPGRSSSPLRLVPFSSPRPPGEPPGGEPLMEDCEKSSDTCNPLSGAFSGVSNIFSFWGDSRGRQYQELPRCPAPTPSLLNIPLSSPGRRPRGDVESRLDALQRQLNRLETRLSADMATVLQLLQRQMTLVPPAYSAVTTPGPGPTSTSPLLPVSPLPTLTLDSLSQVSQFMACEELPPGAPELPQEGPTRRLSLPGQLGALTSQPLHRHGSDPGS
Chain of Estrogen receptor (Homo sapiens) (P03372 whole entry, looked up): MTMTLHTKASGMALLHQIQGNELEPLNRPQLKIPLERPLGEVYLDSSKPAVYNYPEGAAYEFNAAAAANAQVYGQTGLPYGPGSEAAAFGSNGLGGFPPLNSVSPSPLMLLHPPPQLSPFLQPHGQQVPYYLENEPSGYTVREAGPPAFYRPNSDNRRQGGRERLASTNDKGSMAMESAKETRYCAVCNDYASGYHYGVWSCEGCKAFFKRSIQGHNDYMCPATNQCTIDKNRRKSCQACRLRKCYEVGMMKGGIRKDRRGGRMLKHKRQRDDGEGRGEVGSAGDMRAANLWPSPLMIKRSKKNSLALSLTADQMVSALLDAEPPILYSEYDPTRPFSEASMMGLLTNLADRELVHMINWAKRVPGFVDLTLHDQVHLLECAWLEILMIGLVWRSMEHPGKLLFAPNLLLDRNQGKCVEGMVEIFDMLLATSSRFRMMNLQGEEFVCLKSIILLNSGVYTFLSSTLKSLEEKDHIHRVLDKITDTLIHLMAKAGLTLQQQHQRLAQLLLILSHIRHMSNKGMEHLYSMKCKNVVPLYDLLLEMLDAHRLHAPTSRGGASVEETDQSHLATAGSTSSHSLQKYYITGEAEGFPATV
Chain of Peroxisome proliferator-activated receptor gamma (Homo sapiens) (P37231 whole entry, looked up): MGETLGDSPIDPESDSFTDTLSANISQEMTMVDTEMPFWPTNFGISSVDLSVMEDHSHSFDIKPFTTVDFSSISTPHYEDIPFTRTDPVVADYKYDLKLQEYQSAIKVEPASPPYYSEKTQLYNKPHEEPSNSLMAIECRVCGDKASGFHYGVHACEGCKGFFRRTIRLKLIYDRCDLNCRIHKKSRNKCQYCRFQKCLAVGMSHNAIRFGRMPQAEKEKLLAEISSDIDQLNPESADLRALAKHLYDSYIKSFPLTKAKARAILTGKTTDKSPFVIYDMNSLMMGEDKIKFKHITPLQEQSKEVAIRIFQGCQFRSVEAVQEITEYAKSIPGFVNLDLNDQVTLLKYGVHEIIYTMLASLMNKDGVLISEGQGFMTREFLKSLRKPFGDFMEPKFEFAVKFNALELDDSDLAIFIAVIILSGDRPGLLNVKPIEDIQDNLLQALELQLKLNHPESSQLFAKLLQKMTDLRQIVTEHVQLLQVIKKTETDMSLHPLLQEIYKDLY
Chain of Peroxisome proliferator-activated receptor delta (Homo sapiens) (Q03181 whole entry, looked up): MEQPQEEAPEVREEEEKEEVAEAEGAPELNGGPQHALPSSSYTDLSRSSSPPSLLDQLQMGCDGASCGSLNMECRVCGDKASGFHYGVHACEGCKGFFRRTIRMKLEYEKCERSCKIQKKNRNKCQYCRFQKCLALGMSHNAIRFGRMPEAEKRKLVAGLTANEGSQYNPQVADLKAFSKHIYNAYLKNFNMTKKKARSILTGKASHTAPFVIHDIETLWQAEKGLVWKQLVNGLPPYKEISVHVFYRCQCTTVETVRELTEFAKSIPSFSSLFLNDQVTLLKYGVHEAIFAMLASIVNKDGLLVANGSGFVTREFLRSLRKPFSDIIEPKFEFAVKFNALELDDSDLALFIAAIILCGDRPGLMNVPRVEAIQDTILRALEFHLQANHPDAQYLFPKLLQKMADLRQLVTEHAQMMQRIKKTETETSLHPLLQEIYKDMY
Chain of Glucocorticoid receptor (Homo sapiens) (P04150 whole entry, looked up): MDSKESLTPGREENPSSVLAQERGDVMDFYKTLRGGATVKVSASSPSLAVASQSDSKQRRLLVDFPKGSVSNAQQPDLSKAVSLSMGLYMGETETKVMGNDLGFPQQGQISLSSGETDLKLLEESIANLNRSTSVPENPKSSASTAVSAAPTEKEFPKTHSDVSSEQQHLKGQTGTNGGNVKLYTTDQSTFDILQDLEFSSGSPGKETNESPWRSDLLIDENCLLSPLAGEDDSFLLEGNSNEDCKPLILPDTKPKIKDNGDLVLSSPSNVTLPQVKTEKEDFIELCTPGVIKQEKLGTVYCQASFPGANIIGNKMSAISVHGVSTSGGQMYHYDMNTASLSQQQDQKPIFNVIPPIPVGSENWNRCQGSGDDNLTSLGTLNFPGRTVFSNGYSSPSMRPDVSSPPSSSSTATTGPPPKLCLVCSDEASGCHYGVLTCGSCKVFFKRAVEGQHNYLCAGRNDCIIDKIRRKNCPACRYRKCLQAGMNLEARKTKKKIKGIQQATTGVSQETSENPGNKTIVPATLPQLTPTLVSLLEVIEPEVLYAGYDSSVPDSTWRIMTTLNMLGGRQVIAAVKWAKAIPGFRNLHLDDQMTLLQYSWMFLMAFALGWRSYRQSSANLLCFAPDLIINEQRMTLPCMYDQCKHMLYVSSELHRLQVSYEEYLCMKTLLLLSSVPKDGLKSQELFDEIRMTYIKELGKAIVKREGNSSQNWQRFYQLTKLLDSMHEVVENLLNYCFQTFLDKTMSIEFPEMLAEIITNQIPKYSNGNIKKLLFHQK

`N#CCCCCC#N`: the Potency entry in assay [1], in assay [2], in assay [3], in assay [8], in [9] and in assay [10] was “inactive” each time. In addition, the results for the activation in assay [4] and in assay [11] were -2.66% (inactive) and 0.486% (inactive), respectively. In addition, the molecule was called inactive in assay [5], in assay [6] and in assay [7].
`C=COC(C)=O`: the Potency result in assay [1], in assay [12], in [2], in assay [3], in assay [13] and in [10] was “inactive” throughout. Further, the activation in assay [14] was -0.411% (inactive); in assay [11] it was 1.36% (inactive).
In the case of `c1ccoc1`, the Potency entry in [1], in assay [2], in assay [3], in [13], in assay [15] and in assay [16] was “inactive” in each case. Moreover, the Potency entry in assay [17], in assay [8] and in assay [10] was “inactive” throughout. For the same molecule, the values for the activation in assay [4], in assay [14] and in assay [11] were -5.47% (inactive), 0.149% (inactive) and -0.801% (inactive), respectively. Besides, the molecule was classed as inactive in assay [5], in [6] and in [7].
In the case of `c1ccc(Nc2ccc(Nc3ccccc3)cc2)cc1`, the Potency in assay [12] was 7.94 µM (active). The result in [18], in [6] and in assay [20] was inactive. The Potency result in [2] and in assay [3] was “inactive” throughout. In addition, the max response in assay [19] worked out at 91.4%.
On to `ClC(Cl)(Cl)C(Cl)(Cl)Cl`, for which the Potency entry in [1], in assay [12], in [2], in [3], in assay [15] and in assay [16] was “inactive” in each case. Also, the Potency entry in [17] was “inactive”. The activation in assay [4] was 5.68% (inactive); in assay [14], 0.631% (inactive); in [11] it was 0.18% (inactive). The outcome in [5] and in assay [7] was inactive.
As for `NNC(N)=S`, the Potency result in assay [1], in assay [2], in [3], in [13], in assay [15] and in assay [16] was “inactive” in each case. Besides, the Potency entry in assay [17], in assay [8] and in assay [10] was “inactive” in each case. Also, the result in assay [18], in assay [6] and in assay [7] was inactive. Also, the activation in assay [4] is 0.137% (inactive); in [14], 0.227% (inactive); in assay [11] it was 0.972% (inactive).
With `Cl/C=C/CCl`, the Potency result in [1], in [12], in assay [2], in assay [3], in assay [13] and in assay [17] was “inactive” each time. In addition, the Potency result in assay [8], in assay [9] and in assay [10] was “inactive” each time. For the same molecule, the molecule was classed as inactive in assay [18], in assay [5], in assay [6], in assay [20] and in [7]. Also, the values for the activation in assay [4] and in assay [14] were 1.37% (inactive) and 0.574% (inactive), respectively. The max response in [19] turned out to be 5.14%.
With `CNC(=O)O/N=C/C(C)(C)S(C)=O` (stereo unspecified), the molecule was classed as inactive in assay [18], in [5], in assay [6], in [20] and in assay [7]. The Potency entry in [3], in assay [13], in [15], in assay [16], in assay [17] and in [8] was “inactive” each time. In addition, the Potency entry in assay [10] was “inactive”. Besides, the activation in assay [4] is 15.3% (inactive) and 5.05% (inactive); in assay [14], -0.721% (inactive) and -0.0233% (inactive). Further, the max response in assay [19] was 8.11% and 9.71%.
Turning to `OCC(Cl)CCl` (stereo unspecified), the Potency result in assay [12], in [2], in assay [3], in assay [13], in [15] and in assay [16] was “inactive” each time. For the same molecule, the Potency entry in assay [17] and in [8] was “inactive” throughout. Besides, the molecule was classed as inactive in [18], in assay [5], in assay [6] and in assay [20]. Besides, the activation in [4] is 11.4% (inactive); in [14] it was 0.192% (inactive); in assay [11] it was 1.02% (inactive). Also, in [19], the max response was -16%.
